Drawing on PubChem BioAssay (NCI), this text covers growth for 14 molecules.

This is part of a sample that, as a whole, favours compounds with a hit. Of some 83,000 tested, about 20% had one in any assay.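 Single-dose data. Exposure time 48 hours. Values below 10 considered active.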 Unmarked numbers belong to inactive results. The source made the active and inactive calls.

Test systems include DU-145 prostate; K-562 leukemia; MALME-3M melanoma; MDA-MB-231 breast; RXF 393 renal; SF-268 CNS; SF-539 CNS; UACC-257 melanoma; M14 melanoma; SF-295 CNS.
Common to all, as to assay: NCI-60 one-dose screen, 48 h (100 = growth as untreated, 0 = no growth, -100 = all killed)
Holding throughout (conditions): 10 µM unless noted

Regarding `CCOc1cc(CCNS(=O)(=O)c2ccc(C)cc2)c(C(C)=O)cc1OCC`, the growth in the experiment with DU-145 prostate is 76.1% [100 µM]; in the experiment on K-562 leukemia it was 41.3% [100 µM]; in the experiment with MALME-3M melanoma, 98.3% [100 µM]; in the experiment on MDA-MB-231 breast, 78.5% [100 µM]; with RXF 393 renal, 87% [100 µM]; in the experiment on SF-268 CNS, 79.9% [100 µM]. In addition, the growth was 101% [100 µM] in the experiment with SF-539 CNS, 77.8% [100 µM] with UACC-257 melanoma and 79.9% [100 µM] in the experiment on M14 melanoma.

Turning to `CCOC(=O)N1CCC(N=C2CSc3nnc(-c4cc(C(F)(F)F)cc(C(F)(F)F)c4)n3N2)CC1`, the growth in the experiment on DU-145 prostate is 64.6%; with K-562 leukemia, 28.3%; in the experiment with MALME-3M melanoma, 68.4%; in the experiment on MDA-MB-231 breast, 34.4%; in the experiment on SF-268 CNS, 50.2%; in the experiment on SF-295 CNS, 33.4%. The growth in the experiment on SF-539 CNS is 18.3%; with UACC-257 melanoma it was 48.6%; in the experiment on M14 melanoma it was 27.5%.

As to `Cc1ccc(C2=Nc3c(ccc4c(C)c(C)c(=O)oc34)OC2)cc1`, the growth was 106% with DU-145 prostate; 95.4% in the experiment with K-562 leukemia; 104% with MALME-3M melanoma; 105% in the experiment on MDA-MB-231 breast; 109% in the experiment on RXF 393 renal; 108% in the experiment with SF-268 CNS. Moreover, the growth with SF-295 CNS is 94.3%; in the experiment on M14 melanoma, 103%.

On to `COc1cc(NC(C)CCCN)c2nc(C)ccc2c1Oc1ccc(F)cc1` (stereo not given), for which the growth is 99.9% in the experiment with DU-145 prostate; 35.9% with K-562 leukemia; 71.7% with MALME-3M melanoma; 61.5% in the experiment with MDA-MB-231 breast; 69.3% in the experiment with RXF 393 renal; 80.7% in the experiment with SF-268 CNS. Moreover, the values for the growth in the experiment with SF-539 CNS, in the experiment on UACC-257 melanoma and with M14 melanoma were 87.5%, 65.7% and 62.3%, respectively.

As to `Clc1ccc(C2c3ccccc3-c3nccn32)c(Cl)c1` (stereo not given), the growth with DU-145 prostate was 92.4%; in the experiment with K-562 leukemia, 35.5%; with MALME-3M melanoma, 83.8%; in the experiment on MDA-MB-231 breast, 84.1%; with SF-268 CNS, 99.3%; in the experiment with SF-295 CNS, 41.7%. The growth with SF-539 CNS was 88.5%; in the experiment on UACC-257 melanoma it was 80.5%; with M14 melanoma, 65%.

Turning to `Nc1nc2c(nnn2Cc2ccc(Cl)c(Cl)c2)c(=O)[nH]1`, the growth in the experiment with DU-145 prostate is 116%; with K-562 leukemia it was 83.3%; in the experiment on MALME-3M melanoma, 107%; with MDA-MB-231 breast, 94.5%; in the experiment with RXF 393 renal, 107%; with SF-268 CNS it was 96.6%. The growth in the experiment with SF-539 CNS is 98.3%; in the experiment with UACC-257 melanoma it was 98.9%; in the experiment on M14 melanoma, 103%.

For `CC(C)OP(=O)(OC(C)C)c1ncc(-c2ccc(C(F)(F)F)cc2)c(NC2CCCCCC2)n1`, the growth with DU-145 prostate was -81.2% [33.3 µM] (active); in the experiment on K-562 leukemia it was -22.1% [33.3 µM] (active); in the experiment with MALME-3M melanoma, -85% [33.3 µM] (active); in the experiment on MDA-MB-231 breast it was -8.63% [33.3 µM] (active); with RXF 393 renal it was -85.7% [33.3 µM] (active); in the experiment on SF-268 CNS, -90.6% [33.3 µM] (active). Further, the growth was -85.6% [33.3 µM] (active) in the experiment with SF-295 CNS, -41.1% [33.3 µM] (active) in the experiment on UACC-257 melanoma and -90.2% [33.3 µM] (active) in the experiment with M14 melanoma.

For `COc1ccc(-n2cnc3cc(C(=O)N4CCCCC4)ccc32)cc1`, the growth is 111% with DU-145 prostate; 99.4% in the experiment with K-562 leukemia; 97% in the experiment on MALME-3M melanoma; 96.4% with MDA-MB-231 breast; 105% in the experiment with SF-268 CNS; 97.9% in the experiment on SF-295 CNS. The results for the growth in the experiment on SF-539 CNS, in the experiment on UACC-257 melanoma and with M14 melanoma were 98.1%, 101% and 101%, respectively.

Turning to `CC(=O)c1ccc(NS(=O)(=O)c2ccc([N+](=O)[O-])cc2)cc1`, the growth with DU-145 prostate is 111%; with K-562 leukemia, 82.1%; in the experiment on MALME-3M melanoma it was 115%; in the experiment on MDA-MB-231 breast it was 88.9%; in the experiment with RXF 393 renal it was 104%; with SF-268 CNS, 104%. For the same molecule, the results for the growth with SF-539 CNS, in the experiment with UACC-257 melanoma and with M14 melanoma were 97.8%, 105% and 107%, respectively.

With `CC(C)CNc1nc(N=[N+]=[N-])nc(NCC(C)C)n1`, the growth is 80.1% [100 µM] with DU-145 prostate; 33.5% [100 µM] in the experiment on K-562 leukemia; 72.7% [100 µM] in the experiment on MALME-3M melanoma; 48.5% [100 µM] in the experiment on MDA-MB-231 breast; 70.8% [100 µM] with RXF 393 renal; 63.3% [100 µM] in the experiment on SF-268 CNS. For the same molecule, the results for the growth in the experiment with SF-295 CNS, with UACC-257 melanoma and in the experiment on M14 melanoma were 36.5% [100 µM], 62.7% [100 µM] and 57.7% [100 µM], respectively.

On to `CCc1ccc(-c2nc(SCC(=O)NC3CCCCC3)n[nH]2)cc1`, for which the growth in the experiment on DU-145 prostate was 102%; in the experiment with K-562 leukemia it was 33.3%; in the experiment with MALME-3M melanoma, 88.2%; in the experiment with MDA-MB-231 breast it was 63.3%; with SF-268 CNS it was 82.6%; in the experiment on SF-295 CNS, 15.8%. The results for the growth with SF-539 CNS, in the experiment with UACC-257 melanoma and in the experiment with M14 melanoma were 92.9%, -1.69% (active) and 77.7%, respectively.

On to `COC(=O)[C@H](Cc1cn(C)cn1)NC(=O)[C@H](Cc1ccccc1)NC(=O)Nc1cc(C(F)(F)F)cc(C(F)(F)F)c1`, for which the growth with DU-145 prostate was -99.7% [100 µM] (active); in the experiment on K-562 leukemia, -60.2% [100 µM] (active); with MALME-3M melanoma, -86.3% [100 µM] (active); with MDA-MB-231 breast, -90.8% [100 µM] (active); with RXF 393 renal, -84.3% [100 µM] (active); in the experiment on SF-268 CNS, -94.8% [100 µM] (active). Also, the growth was -94% [100 µM] (active) in the experiment on SF-539 CNS, -96.6% [100 µM] (active) in the experiment with UACC-257 melanoma and -90.9% [100 µM] (active) with M14 melanoma.

On to `O=C(O)CCNS(=O)(=O)c1ccc(-c2ccccc2)cc1`, for which the growth with DU-145 prostate was 127%; in the experiment with K-562 leukemia, 114%; in the experiment with MALME-3M melanoma it was 112%; in the experiment on MDA-MB-231 breast, 123%; in the experiment on SF-268 CNS it was 115%; in the experiment with SF-295 CNS, 131%. Moreover, the growth was 108% in the experiment with SF-539 CNS, 87.5% in the experiment with UACC-257 melanoma and 104% in the experiment on M14 melanoma.

For `FC(F)(F)c1ccc(-c2cnc(-c3nn[nH]n3)nc2NC2CCCCCC2)cc1`, the growth in the experiment with DU-145 prostate is 64% [50 µM]; in the experiment on K-562 leukemia, 20% [50 µM]; in the experiment on MALME-3M melanoma, 69.5% [50 µM]; in the experiment on MDA-MB-231 breast it was 64.1% [50 µM]; with RXF 393 renal, 88.7% [50 µM]; in the experiment with SF-268 CNS, 47.8% [50 µM]. In addition, the growth with SF-539 CNS was 64% [50 µM]; with UACC-257 melanoma, 81.6% [50 µM]; in the experiment with M14 melanoma, 53.2% [50 µM].
